From PubChem BioAssay (NCI)
Compounds without any hit were thinned out: in the full panel of roughly 83,000, 20% have a hit.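 Plates (96-well) were seeded with cells, treated with compound at one concentration, and incubated for 48 hours before percent growth was determined.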 A number with no mark means an inactive call. Active and inactive are the calls of the source.

system: COLO 205 colon; assay: NCI-60 one-dose screen, 48 h (100 = growth as untreated, 0 = no growth, -100 = all killed); settings: 10 µM unless noted
Method: Cells are grown in 96 well plates and exposed to the test compound for 48 hours. Compounds are tested at a single concentration, which is 10^-5 M for most compounds. The reported endpoint is percent growth (GI% or GIPRCNT), where numbers from 0 - 100% represent growth inhibition, and numbers from -100% - 0 represent cell death. For example, a value of 40 represents 60% growth inhibition. A value of 0 means no net growth occurred over the course of the experiment. A value of -40 indicates 40% of cells at the beginning of the experiment died by the end of the experiment. A value of -100 means all cells are dead at the end of the experiment.
NCI-60 Human Tumor Cell Lines Screen was performed using the standard one-dose NCI protocol, which is described in more detail at https://dtp.cancer.gov/discovery_development/nci-60/default.htm.
Compounds with GIPRCNT values below 10 were considered active. Activity score was based on GIPRCNT using the following formula: […]
Score is 0 for GIPRCNT values of 100 or above, 50 for GIPRCNT values of 0, and 100 for GIPRCNT values of -100.

SMILES	growth
Cc1nc(-c2ccccc2)cc2c(O)c(C(=O)N/N=C/Cc3ccccc3)[nH]c(=O)c12	111%
Brc1ccc(Br)nn1	-92.5% (active)
C[C@@H](Oc1cc(-c2cnn(C3CC4(CCNCC4)C3)c2)cnc1N)c1c(F)ccc(Cl)c1Cl	-8.9% (active)
COc1cc(-c2ccc3cc(OC)c(OC)c(OC)c3c2)cc(OC)c1OC	54.7%
O=C1c2[nH]cc(CN[C@@H]3CCCN3)c2C(=O)c2c1c(O)c1ccccc1c2O	-79.8% (active)
COc1ccc(Nc2nc(NCCNc3ccnc4cc(Cl)ccc34)nc(N3CCOCC3)n2)cc1	-37.2% (active)
COc1ccc(C(=O)COc2cccc(/C=C3\CSc4ccc(C)cc4C3=O)c2)cc1	116%
O=c1[nH]c(=O)n(Cc2ccc(F)cc2)cc1F	115% [50 µM]
CC[Si](CC)(CC)OC1[C@@H](O[Si](CC)(CC)CC)[C@@H](CNC(=O)NC)O[C@H]1n1cnc2c(NC(=O)Nc3ccccc3)ncnc21 (stereo not given in full)	99.1%
COC(=O)c1cc(-c2ccc(C)cc2)n(C(=O)CSc2nc3sc(C(N)=O)c(C)c3c(=O)n2Cc2ccccc2)n1	93.5%
C=C(C)COC(=O)c1ccccc1C(=O)OCC1(C)CO1 (stereo not given)	106%
Cn1c2c(cc(S(=O)(=O)c3ccccc3)c1=O)CCc1c-2cnn1-c1cccc(Cl)c1	97.9%
COc1ccc(-c2nn(-c3ccc(NC(=O)c4ccc(Cl)c(Cl)c4)cc3)cc2-c2ccncc2)cc1Cl	-27.2% (active)
COc1cccc(-c2ccc3c(c2)C2CCN(Cc4ccccc4)C3C2)c1 (stereo not given)	79.3%
COc1ccc2c(c1)c(=O)oc1c(C)c(OCC(C)=O)ccc12	128%
Cn1cc(C(=O)NCCC(=N)N)cc1NC(=O)CN=C(N)N	103%
O=c1nc(NO)[nH]c(=O)n1Cc1ccccc1	128%
Brc1ccc(SCN(CSc2ccc(Br)cc2)Cc2ccccc2)cc1	108%
ONc1nc(NO)c2[nH]cnc2n1	112%
Clc1ccccc1Nc1ccc2nnc(-c3ccncc3)n2n1	106%

SMILES	growth
C=C(C)CCCC(C)CC#N (stereo not given)	106%
FCOC(C(F)(F)F)C(F)(F)F	117%
O=S(=O)(/N=C1C=C/C(=N\S(=O)(=O)c2ccccc2)c2ccccc2\1)c1ccccc1	111%
CCCC1=NNC(=O)C1	99.3%
Cc1nc2cc(Nc3nc(Cl)nc(Nc4ccc(F)cc4)n3)ccc2n1Cc1ccccc1	109%
CCCCc1ccc(NC(=O)C(F)(F)F)cc1	107%
Clc1ccc2c(c1)C[C@H]1C[C@@H](c3cccs3)N2O1	112%
O=C1CC(c2ccsc2)c2snc(-c3ccc(Cl)cc3)c2N1 (stereo not given)	-42.8% (active)
O=C(COc1cccc(/C=C2\COc3ccccc3C2=O)c1)c1ccccc1	102%
Nc1cc(Br)c(-c2nnc(CCC(=O)c3nc4ccccc4[nH]3)o2)c(Br)c1	70.6%
CC(C)N1CCN(c2ccc(OC[C@H]3CO[C@](Cn4cncn4)(c4ccc(Cl)cc4Cl)O3)cc2)CC1	62.9%
COc1ccc(Cn2c(Br)c3c(c2-c2cc(OC)c(OC)c(OC)c2)CCc2sc(N)nc2-3)cc1	-10.6% (active)
COc1cc(-c2nc(SC(C)C)nc(Nc3ccccc3C)c2C#N)cc(OC)c1OC	117%
CCN1CCN(C(=S)SCC(=O)Nc2nc3ccc(OC)cc3s2)CC1	112%
O=C(CCc1nnc2sc(/C=C\c3ccccc3)nn12)c1nc2ccccc2[nH]1	90.7%
COc1cccc(C2CC(=O)Nc3cc4c(cc32)OCO4)c1OC (stereo not given)	107%
O=[N+]([O-])c1ccc(O)c2ncccc12	80.5%
COc1nc2c(cc1S(=O)(=O)c1ccccc1)CCc1c-2cnn1-c1ccccc1Cl	70.4%
COc1ccc(-n2ncc3c4nc(OC)c(S(=O)(=O)c5ccccc5)cc4ccc32)cc1	96.6%
COc1cc(CNCCN2C(=O)c3ccc4c5c(ccc(c35)C2=O)C(=O)N(CCNCc2cc(OC)c(OC)c(OC)c2)C4=O)cc(OC)c1OC	-72% (active)
